Assay outcomes (PubChem)
LASV entry inh: inhibitors of Lassa virus binding or entry into cells; hit rate 4.1% among 18,000; Potency, µM (highest dose often 49.2 µM), hits mostly inhibitors; Lassa virus pseudotyped entry inhibition, cell-based qHTS
MARV entry inh: blocks Marburg virus binding or cell entry; Marburg virus pseudotype entry/binding inhibition, cell-based; Potency, µM (series often up to 49.2 µM), most hits filed as inhibitors; hit rate 6.5% among 18,000
A number is an active result; ! = not confirmed by another sample; [ ] = remark or other dose. A selection: hits, their analogues and other compounds. The true share with any hit is near 8.6%. Calls come from the whole dose curve; tested in HEK293 cells.

C=CCc1cccc(/C=N/NC(=O)CN2CCN(Cc3ccccc3)CC2)c1O was read as LASV entry inh 13µM and MARV entry inh inconclusive.
`O=C1c2ccccc2C(=O)c2c(O)ccc(O)c21` gave LASV entry inh inactive and MARV entry inh inactive.
For Oc1ccc2[nH]cc(CCCCN3CC=C(c4ccccc4)CC3)c2c1 the results were LASV entry inh inactive and MARV entry inh 20µM.
C[C@@H]1C[C@H](C)C[C@H](C)[C@@H](O)CC(=O)O[C@H]([C@H]2CCC[C@H]2C(=O)O)C/C=C/C=C(/C#N)[C@H](O)[C@@H](C)C1 was read as LASV entry inh inconclusive and MARV entry inh 10µM.
`CC[C@H](C)[C@H](NC(=O)[C@H](Cc1ccc(O)cc1)NC(=O)[C@@H]1CCCN1C(=O)[C@@H](NC(=O)[C@@H](N)CCCCN)[C@@H](C)CC)C(=O)N[C@@H](CC(C)C)C(=O)O` gave LASV entry inh inactive and MARV entry inh inactive.
COC(=O)CC1C(C)(C)C(OC(C)=O)C2[C@H](OC(C)=O)[C@]34O[C@]2(O)[C@]1(C)C3CC[C@]1(C)C4=CC(=O)OC1c1ccoc1 (some centres undefined) was read as LASV entry inh inconclusive and MARV entry inh 7.94µM.
For CN(C)Cc1ccccc1-c1ccc2ncnc(NC3CCNCC3)c2c1 the results were LASV entry inh inactive and MARV entry inh 7.1µM.
CSC[C@H]1CN(c2ccccc2)C(=O)[C@H]1CC(=O)Nc1ccc(Br)cc1 was read as LASV entry inh inactive and MARV entry inh inactive.
For COCC=CC1=CC2=CC(=O)C(C)(OC(=O)c3cnc4ccccc4n3)C(=O)C2=CN1CCCCO (centres undefined) the results were LASV entry inh inactive[8.59 µM] and MARV entry inh inactive[8.59 µM].
For c1cnn2ncc(-c3ccnc(Nc4ccc5c(c4)OCCO5)n3)c2c1 the results were MARV entry inh 2.81µM.
Screening CCCCC/C=C\C/C=C\C/C=C\CCCCCCC(=O)NC(C)C(=O)O (centres undefined) returned LASV entry inh inactive and MARV entry inh inactive.
CC(C)(C)c1ccc(S(=O)(=O)/C=C\C#N)cc1 was read as LASV entry inh 35µM and MARV entry inh 16µM.
`O=C(CSc1ncccn1)NCC1Cc2cccc(-c3ncccn3)c2O1` (centres undefined) gave LASV entry inh inactive and MARV entry inh 141µM.
Screening CC(C)=CCCC(C)=CCON=C1C[C@@H](O)[C@@H](O)[C@@H]2[C@H]3C(=O)N(c4ccc(F)cc4F)C(=O)[C@@H]3CC[C@H]12 returned LASV entry inh inactive[8.59 µM] and MARV entry inh inconclusive.
`C=CCN=C1NC(c2cccc(F)c2)C(C(=O)OC)=C(C)N1Cc1ccccc1` (centres undefined) gave LASV entry inh inactive[8.59 µM] and MARV entry inh inconclusive.
Screening O=C1c2c(O)ccc(O)c2C(=O)c2c(NCCNCCO)ccc(NCCNCCO)c21 returned LASV entry inh 0.316µM and MARV entry inh 0.1µM.
Screening CSc1ccc(COCC[C@@H]2C[C@H]3C=CCOP(=O)(O2)O3)cc1 returned LASV entry inh inactive and MARV entry inh inactive.
For CCCCCCCCCCCCCCCCOP(=O)([O-])OCC[N+](C)(C)C the results were LASV entry inh inactive and MARV entry inh inactive.
`COC(=O)c1c(C(=O)OC)c2c3cc(OC)c(OC)cc3ccn2c1C(=O)OC` gave MARV entry inh inactive[8.59 µM].
Screening C[C@H]1C=CCC(=O)NCc2cccc(c2)CNC(=O)N[C@@H]1c1ccccc1 returned LASV entry inh inactive[8.59 µM] and MARV entry inh inconclusive.
For C=CC[C@@H]1C=C[C@H](ON=C(C)CCN2CCc3nc(CC)c(CC)cc3C2)[C@H](CO)O1 the results were LASV entry inh inactive[8.59 µM] and MARV entry inh inconclusive.
For CNc1ccc2oc(C[C@@H]3OC4(CC[C@@H]3C)O[C@H]([C@@H](C)C(=O)c3ccc[nH]3)[C@H](C)C[C@H]4C)nc2c1C(=O)O (some centres undefined) the results were LASV entry inh 2.82µM and MARV entry inh 2.82µM.
Screening COC(=O)c1csc(C(=O)c2c[nH]c3ccccc23)n1 returned LASV entry inh inactive and MARV entry inh inactive.
For O=C1NCC2(CCN(CCc3ccccc3)CC2)O1 the results were LASV entry inh inactive and MARV entry inh inactive.
Screening COc1ccc(CN2C[C@]3(CO)OC(CO)C[C@H]3[S+]2(=O)[O-])cc1 (some centres undefined) returned LASV entry inh inactive and MARV entry inh inactive.
`COc1cc(C(NC(=O)C(F)(F)F)c2cc3ccccc3o2)cc(OC)c1OC` (centres undefined) gave MARV entry inh inactive[8.59 µM].
`CCOC(=O)CN1C(=O)[C@@]2(CC(C)=C[C@@H](COCc3ccccc3)O2)c2ccccc21` gave MARV entry inh inactive[8.59 µM].
Screening CCCNC(=O)OC[C@H]1O[C@H](CCON=C2c3cc(OC)ccc3O[C@H](c3cccc(OC)c3)[C@H]2O)C=C[C@H]1Oc1ccc(OC)cc1 returned LASV entry inh inactive[8.59 µM] and MARV entry inh inconclusive.
For COC1=C[C@H](C(=O)N2CCCC2)[C@H](C)[C@@H](c2ccccc2)CC1=O the results were LASV entry inh inactive[8.59 µM] and MARV entry inh inactive[8.59 µM].
Screening COC(=O)CC=C[C@H](C)[C@@H](OCc1ccccc1Br)C(C)C returned MARV entry inh inactive[8.59 µM].
Screening COC(=O)C1=C(C)N(Cc2ccccc2)C(=O)NC1c1cccc(C(F)(F)F)c1 (centres undefined) returned LASV entry inh inactive[8.59 µM] and MARV entry inh inactive[8.59 µM].
For O=S1(=O)c2cccc(Cl)c2OC[C@H](c2ccccc2)N1Cc1cccc(Cl)c1 the results were LASV entry inh inactive and MARV entry inh inconclusive.
COc1cc2ncnc(Nc3cccc(Br)c3)c2cc1OC was read as LASV entry inh inactive and MARV entry inh inactive.
Cc1ccc([S+](=O)([O-])N[C@@H]2COC(=O)CC=C[C@H](C)COC(=O)N[C@@H](C)C(=O)CC=C[C@H]2C)cc1 was read as LASV entry inh inactive[8.59 µM] and MARV entry inh inactive[8.59 µM].
For CSc1ccc2c(c1)N(CCC1CCCCN1C)c1ccccc1S2 (centres undefined) the results were LASV entry inh 22µM and MARV entry inh 7.9µM.
`COc1ccccc1-c1nc(NCc2ccccc2)c2ccccc2n1` gave LASV entry inh 14µM and MARV entry inh 13µM.
Screening COC(=O)C1=C2C=C(C)CC(C)N2C(=O)NC1c1ccccc1 (centres undefined) returned LASV entry inh inactive[8.59 µM] and MARV entry inh inactive[8.59 µM].
`C[C@]12CC[C@H](O)C[C@H]1CC[C@@H]1[C@@H]2CC[C@]2(C)[C@@H](c3ccc(=O)oc3)C[C@H]3O[C@]132` gave LASV entry inh 2.8µM and MARV entry inh 2.5µM.
Screening C/C1=C2N=C(/C=C3N=C(/C(C)=C4\[N-]C(C(CC(N)=O)C4(C)CCC(=O)NCC(C)OP(=O)([O-])OC4C(CO)OC(n5cnc6cc(C)c(C)cc65)C4O)C4(C)N=C1C(CCC(N)=O)C4(C)CC(N)=O)C(CCC(N)=O)C\3(C)C)C(CCC(N)=O)C/2(C)CC(N)=O.[CH3-].[Co+3] (centres undefined) returned LASV entry inh 2.5µM and MARV entry inh 3.2µM.
For COc1cc(OC)c(OC)cc1CN1CCCC(c2nc(C)ncc2-c2ccc(F)cc2)C1 (centres undefined) the results were LASV entry inh inactive and MARV entry inh 11µM.
For Cc1cc2nc3ccc(=[N+](C)C)cc-3sc2cc1N the results were LASV entry inh 22µM and MARV entry inh 13µM.
`CCCCN1CCC(CCC(=O)c2cc(Cl)c(N)cc2OC)CC1` gave LASV entry inh 28µM! and MARV entry inh 11µM.
`O=C1NCCN1CCN1CCC(c2cn(-c3ccc(F)cc3)c3ccc(Cl)cc23)CC1` gave LASV entry inh 22µM and MARV entry inh 11µM.
Screening COC(=O)C1=C(C(=O)OC)[C@@H]2Nc3ccccc3[C@@]23C[C@@H](C(=O)OC)N(C(=O)Nc2ccc(C(F)(F)F)cc2)C3=N1 returned LASV entry inh inactive[8.59 µM] and MARV entry inh inactive[8.59 µM].
